Our source for the outcome and AC50 values is PubChem BioAssay (EPA / NIEHS).

Each structure is given as a SMILES string. The source made the active and inactive calls. Rule for the calls: active = hit-call score of the fitted dose curve at least 0.9, where 1 is the maximum; inactive = score below 0.9.

Test [1] can be described thus: ATG_GLI_CIS: Attagene CIS-FACTORIAL HepG2 Assay for human Zinc Finger Protein GLI1 (AID 2282945). The conditions noted are these: HepG2, Attagene cis-factorial reporter mRNA, GLI element; actives raise or lower the signal. In outline: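 Transiently transfected HepG2 cells report endogenous transcription factor activity via cis-element-driven reporter units. After 24 h compound exposure, reporter mRNA was measured by RT-PCR with capillary electrophoresis; bidirectional fitting against DMSO baseline.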

A short description of test [2]: ATG_GRE_CIS: Attagene CIS-FACTORIAL HepG2 Assay for human Glucocorticoid Response Elements (GRE) (AID 2282947). To be noted: HepG2 GRE cis-reporter, Attagene multiplex mRNA; actives raise or lower the signal. A digest of the protocol: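 Endogenous transcription factor activity is read through cis-element reporter constructs transiently transfected into HepG2 cells. After 24 h treatment, labelled RT-PCR products are resolved by capillary electrophoresis; DMSO sets baseline for bidirectional curve fitting.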

Test [3] can be described thus: ATG_ISRE_CIS: Attagene CIS-FACTORIAL HepG2 Assay for human Interferon Regulatory Factor 1 (IRF1) binding to an Interferon-Stimulated Response Element (ISRE) (AID 2282948). To be noted: HepG2 ISRE cis-reporter (Attagene), mRNA transcription readout; actives raise or lower the signal. A digest of the protocol:
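Transfected HepG2 (multiple reporter transcription units, cis elements) dosed 24 h. RNA → oligo(dT) RT → PCR → 6-FAM primer extension → HpaI → CE. DMSO = negative control/baseline.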

Test [4] can be described thus: ATG_M_32_CIS: Attagene CIS-FACTORIAL HepG2 Assay for M32 Transcription Factor (Internal Marker) (AID 2282949).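 Note: background control marker of the multiplexed CIS panel rather than a real target.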 The conditions noted are these: HepG2 Attagene cis-factorial M32 reporter, mRNA; actives raise or lower the signal. A digest of the protocol: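 Internal background marker read-out: RT-PCR/capillary electrophoresis fluorescence of reporter transcripts from transiently transfected HepG2 cells after 24 h chemical exposure. Activity fitted bidirectionally relative to DMSO negative control.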

Test [5] in a line: ATG_M_06_CIS: Attagene CIS-FACTORIAL HepG2 Assay for M06 Transcription Factor (Internal Marker) (AID 2282950). The conditions noted are these: HepG2 Attagene CIS-FACTORIAL M06 internal marker reporter; actives raise or lower the signal. A digest of the protocol:
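Read-out is fluorescence of labelled reporter cDNA fragments resolved by capillary electrophoresis after RT-PCR. Cells: HepG2 carrying transfected cis-promoter reporter units, treated 24 h. Gain or loss of signal fitted relative to DMSO.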

Test [6] has as its target Hypoxia-inducible factor 1-alpha (Homo sapiens) (UniProt Q16665). As to the kind of experiment: ATG_HIF1a_CIS: Attagene CIS-FACTORIAL HepG2 Assay for human Hypoxia Inducible Factor 1 (HIF1A) (AID 2282951). The conditions noted are these: HepG2 Attagene cis-factorial HIF1a reporter transcription; actives raise or lower the signal. In outline: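 In this multiplexed cell assay, HepG2 cells bearing transfected cis reporters are dosed for 24 h and reporter mRNA is read by RT-PCR plus capillary electrophoresis; signal increases and decreases are both scored against DMSO.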

Test [7] has as its target Hepatocyte nuclear factor 6 (Homo sapiens) (UniProt Q9UBC0). As to the kind of experiment: ATG_HNF6_CIS: Attagene CIS-FACTORIAL HepG2 Assay for human Hepatocyte Nuclear Factor 6 (HNF6) (AID 2282952). The conditions noted are these: HepG2 Attagene cis-factorial HNF6 reporter transcription; actives raise or lower the signal. A digest of the protocol: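 HepG2 cells transiently transfected with cis-element-driven multiple reporter transcription units, dosed 24 h; reporter mRNA quantified by RT-PCR, FAM primer extension, HpaI digestion and capillary electrophoresis; bidirectional fit versus DMSO baseline.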

Test [8] has as its target Heat shock factor protein 1 (Homo sapiens) (UniProt Q00613). The test can be described thus: ATG_HSE_CIS: Attagene CIS-FACTORIAL HepG2 Assay for human Heat Shock Transcription Factor 1 (HSE) (AID 2282953). To be noted: HepG2 HSE cis-reporter, Attagene RNA transcription; actives raise or lower the signal. A digest of the protocol:
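HepG2, transient MRTU transfection, cis-promoter reporters (endogenous TF activity). 24 h compound. RNA → oligo(dT) RT → PCR → 6-FAM primer extension → HpaI cut → CE. Bidirectional fit vs DMSO.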

Test [9] is described as follows: ATG_MRE_CIS: Attagene CIS-FACTORIAL HepG2 Assay for human Metal Responsive Element (MRE) (AID 2282954). The conditions noted are these: HepG2 MRE cis-reporter transcription, Attagene multiplex; actives raise or lower the signal. A digest of the protocol:
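Fluorescent reporter fragments separated by capillary electrophoresis give mRNA induction for the MRE unit after 24 h treatment of transfected HepG2 cells. Endogenous transcription-factor activity is read; DMSO serves as negative control and baseline.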

A short description of test [10]: ATG_PBREM_CIS: Attagene CIS-FACTORIAL HepG2 Assay for human Phenobarbital-responsive Enhancer Module (PBREM) (AID 2282955). The conditions noted are these: HepG2 PBREM cis-reporter, Attagene multiplexed transcription; actives raise or lower the signal. In outline:
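After a 24 h incubation with test chemical, transfected HepG2 cells yield total RNA; reporter-specific RT-PCR products are fluorescently labelled, HpaI-digested and resolved by capillary electrophoresis against ROX size standards.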

The target in test [11] is Paired box protein Pax-6 (Homo sapiens) (UniProt P26367). As to the kind of experiment: ATG_Pax6_CIS: Attagene CIS-FACTORIAL HepG2 Assay for human Paired Box 6 (PAX6) (AID 2282956). To be noted: HepG2 CIS-FACTORIAL PAX6 reporter transcription, RNA readout; actives raise or lower the signal. In outline: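 Transient MRTU transfection of HepG2 → compound exposure 24 h → TriZol RNA, oligo(dT) RT → PCR, 6-FAM primer extension, HpaI cut → capillary electrophoresis; activity fitted both directions against DMSO.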
Paired box protein Pax-6 (Homo sapiens), sequence (P26367 whole entry, looked up): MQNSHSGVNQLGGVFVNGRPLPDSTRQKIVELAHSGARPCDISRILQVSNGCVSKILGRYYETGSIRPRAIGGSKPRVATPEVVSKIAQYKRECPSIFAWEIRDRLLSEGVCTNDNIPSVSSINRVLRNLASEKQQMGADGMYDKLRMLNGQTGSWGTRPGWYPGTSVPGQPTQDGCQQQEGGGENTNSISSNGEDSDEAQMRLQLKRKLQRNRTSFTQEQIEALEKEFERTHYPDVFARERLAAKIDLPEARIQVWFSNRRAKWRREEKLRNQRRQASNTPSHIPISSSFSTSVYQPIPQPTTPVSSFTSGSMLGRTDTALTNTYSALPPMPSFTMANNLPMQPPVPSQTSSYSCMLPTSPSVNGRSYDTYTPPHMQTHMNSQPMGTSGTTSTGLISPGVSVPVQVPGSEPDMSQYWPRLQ

Test [12] can be described thus: ATG_PXRE_CIS: Attagene CIS-FACTORIAL HepG2 Assay for human Pregnane X Receptor Element (PXRE) (AID 2282957). The conditions noted are these: HepG2 Attagene CIS-FACTORIAL PXRE reporter, mRNA; actives raise or lower the signal. In outline: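 HepG2 cells transiently transfected with cis-regulated multiple reporter transcription units; endogenous factor activity measured as reporter mRNA 24 h after dosing. RT-PCR, fluorescent primer extension, HpaI digestion, capillary electrophoresis; bidirectional fit versus DMSO baseline.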

Test [13] in a line: ATG_RORE_CIS: Attagene CIS-FACTORIAL HepG2 Assay for human RAR-related Orphan Receptor Element (RORE) (AID 2282959). To be noted: HepG2 Attagene cis-factorial RORE reporter, mRNA; actives raise or lower the signal. A digest of the protocol: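 Fluorescence intensity of reporter-specific cDNA fragments, separated by capillary electrophoresis, gives the signal. Source: HepG2 liver cells transiently transfected with cis-element reporters and exposed 24 h; DMSO-normalized bidirectional fit.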

Test [14] is described as follows: ATG_Sox_CIS: Attagene CIS-FACTORIAL HepG2 Assay for human SRY-box transcription factor (SOX) (AID 2282960). To be noted: HepG2 Attagene cis-factorial SOX reporter, mRNA; actives raise or lower the signal. A digest of the protocol: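 After 24 h of chemical treatment, transfected HepG2 reporter cells are lysed for total RNA. Transcript levels come from RT-PCR with labelled primer extension and capillary electrophoresis, analysed bidirectionally versus DMSO.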

In test [15] the target is Transcription factor Sp1 (Homo sapiens) (UniProt P08047). The test can be described thus: ATG_Sp1_CIS: Attagene CIS-FACTORIAL HepG2 Assay for human Specificity Protein 1 (Sp1) (AID 2282961). To be noted: HepG2 Sp1 cis-reporter transcription, actives raise or lower the signal. A digest of the protocol: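 Sp1-driven reporter mRNA, read as capillary electrophoresis fluorescence after RT-PCR, in transiently transfected HepG2 cells dosed for 24 h; signal change in either direction relative to DMSO.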
Transcription factor Sp1 (Homo sapiens), sequence (P08047 whole entry, looked up): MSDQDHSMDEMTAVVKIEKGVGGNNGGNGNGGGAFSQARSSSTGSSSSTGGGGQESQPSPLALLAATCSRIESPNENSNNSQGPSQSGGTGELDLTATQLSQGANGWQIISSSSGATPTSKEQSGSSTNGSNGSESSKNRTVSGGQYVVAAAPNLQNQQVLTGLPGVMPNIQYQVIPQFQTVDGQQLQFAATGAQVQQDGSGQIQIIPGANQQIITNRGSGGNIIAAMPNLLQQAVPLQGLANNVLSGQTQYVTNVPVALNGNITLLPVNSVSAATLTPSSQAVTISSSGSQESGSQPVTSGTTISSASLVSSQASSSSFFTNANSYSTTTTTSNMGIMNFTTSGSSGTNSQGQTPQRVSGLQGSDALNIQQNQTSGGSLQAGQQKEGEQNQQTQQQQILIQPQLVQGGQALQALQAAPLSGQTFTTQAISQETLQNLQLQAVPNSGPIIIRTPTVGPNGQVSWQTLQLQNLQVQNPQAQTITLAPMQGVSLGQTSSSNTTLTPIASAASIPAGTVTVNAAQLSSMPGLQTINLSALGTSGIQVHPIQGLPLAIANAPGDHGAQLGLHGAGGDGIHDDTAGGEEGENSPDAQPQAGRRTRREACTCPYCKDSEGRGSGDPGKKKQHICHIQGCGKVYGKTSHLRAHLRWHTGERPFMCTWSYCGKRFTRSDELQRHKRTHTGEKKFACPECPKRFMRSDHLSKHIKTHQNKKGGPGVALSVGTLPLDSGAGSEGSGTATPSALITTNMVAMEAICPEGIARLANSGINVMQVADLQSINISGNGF

The nature of test [16]: ATG_SREBP_CIS: Attagene CIS-FACTORIAL HepG2 Assay for human Sterol Regulatory Element Binding (SREBP) (AID 2282962). The conditions noted are these: HepG2 Attagene cis-factorial SREBP reporter, mRNA; actives raise or lower the signal. A digest of the protocol:
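Transfected HepG2 (cis-regulated reporter library, endogenous TFs) → compound 24 h → total RNA → oligo(dT) RT → reporter-specific PCR → FAM primer extension, HpaI cut → CE fluorescence. Fit bidirectional vs DMSO.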

The target in test [17] is Signal transducer and activator of transcription 3 (Homo sapiens) (UniProt P40763). As to the kind of experiment: ATG_STAT3_CIS: Attagene CIS-FACTORIAL HepG2 Assay for human Signal Transducer and Activator of Transcription 3 (STAT3) (AID 2282963). The conditions noted are these: HepG2, Attagene cis-factorial STAT3 reporter transcription; actives raise or lower the signal. In outline:
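Values derive from bidirectional fits relative to DMSO of reporter mRNA levels, measured by RT-PCR with capillary electrophoresis, in HepG2 cells carrying transiently transfected cis-regulated reporter units and exposed 24 h.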

Test [18] is described as follows: ATG_TA_CIS: Attagene CIS-FACTORIAL HepG2 Assay for human TA Basal Promoter (AID 2282964). The conditions noted are these: HepG2 Attagene CIS-factorial TA basal promoter reporter; actives raise or lower the signal. In outline:
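Read-out: fluorescent reporter-transcript fragments resolved by capillary electrophoresis after RT-PCR and HpaI digestion. Source: HepG2 cells carrying transiently transfected multi-reporter cis constructs, treated 24 h. Endpoint fitted bidirectionally relative to DMSO.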

Test [19] can be described thus: ATG_PPRE_CIS: Attagene CIS-FACTORIAL HepG2 Assay for human Peroxisome Proliferator-activated Response Element (PPRE) (AID 2282958). The conditions noted are these: HepG2 PPRE cis-element reporter, Attagene transcription factor profiling; actives raise or lower the signal. A digest of the protocol: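 Multiplexed reporter transcription units under cis-regulatory promoters were transfected into HepG2 cells to capture endogenous factor activity. A 24 h incubation preceded RNA isolation and fluorescent RT-PCR fragment analysis.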

Hypoxia-inducible factor 1-alpha (Homo sapiens), sequence (Q16665 whole entry, looked up): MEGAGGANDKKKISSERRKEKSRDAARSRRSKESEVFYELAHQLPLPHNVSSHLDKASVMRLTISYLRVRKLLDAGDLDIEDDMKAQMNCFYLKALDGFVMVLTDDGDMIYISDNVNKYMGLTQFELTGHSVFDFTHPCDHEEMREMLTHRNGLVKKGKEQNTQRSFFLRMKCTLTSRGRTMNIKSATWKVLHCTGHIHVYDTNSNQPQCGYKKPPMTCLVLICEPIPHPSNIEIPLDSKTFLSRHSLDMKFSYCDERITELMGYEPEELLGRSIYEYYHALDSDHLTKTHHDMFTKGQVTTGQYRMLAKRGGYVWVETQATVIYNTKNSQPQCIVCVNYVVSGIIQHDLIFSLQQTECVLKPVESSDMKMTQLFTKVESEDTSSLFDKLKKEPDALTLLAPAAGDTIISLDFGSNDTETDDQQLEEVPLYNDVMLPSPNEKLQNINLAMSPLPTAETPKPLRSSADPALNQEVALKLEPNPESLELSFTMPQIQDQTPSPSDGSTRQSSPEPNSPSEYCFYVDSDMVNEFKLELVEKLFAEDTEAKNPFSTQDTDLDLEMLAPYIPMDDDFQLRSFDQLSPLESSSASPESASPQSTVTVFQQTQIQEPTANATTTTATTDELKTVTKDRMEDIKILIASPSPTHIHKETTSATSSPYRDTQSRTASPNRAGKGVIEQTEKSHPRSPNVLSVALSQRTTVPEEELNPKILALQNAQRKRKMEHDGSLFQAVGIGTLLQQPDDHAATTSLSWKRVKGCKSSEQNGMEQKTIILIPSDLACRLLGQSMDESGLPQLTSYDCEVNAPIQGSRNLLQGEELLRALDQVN
Signal transducer and activator of transcription 3 (Homo sapiens), sequence (P40763 whole entry, looked up): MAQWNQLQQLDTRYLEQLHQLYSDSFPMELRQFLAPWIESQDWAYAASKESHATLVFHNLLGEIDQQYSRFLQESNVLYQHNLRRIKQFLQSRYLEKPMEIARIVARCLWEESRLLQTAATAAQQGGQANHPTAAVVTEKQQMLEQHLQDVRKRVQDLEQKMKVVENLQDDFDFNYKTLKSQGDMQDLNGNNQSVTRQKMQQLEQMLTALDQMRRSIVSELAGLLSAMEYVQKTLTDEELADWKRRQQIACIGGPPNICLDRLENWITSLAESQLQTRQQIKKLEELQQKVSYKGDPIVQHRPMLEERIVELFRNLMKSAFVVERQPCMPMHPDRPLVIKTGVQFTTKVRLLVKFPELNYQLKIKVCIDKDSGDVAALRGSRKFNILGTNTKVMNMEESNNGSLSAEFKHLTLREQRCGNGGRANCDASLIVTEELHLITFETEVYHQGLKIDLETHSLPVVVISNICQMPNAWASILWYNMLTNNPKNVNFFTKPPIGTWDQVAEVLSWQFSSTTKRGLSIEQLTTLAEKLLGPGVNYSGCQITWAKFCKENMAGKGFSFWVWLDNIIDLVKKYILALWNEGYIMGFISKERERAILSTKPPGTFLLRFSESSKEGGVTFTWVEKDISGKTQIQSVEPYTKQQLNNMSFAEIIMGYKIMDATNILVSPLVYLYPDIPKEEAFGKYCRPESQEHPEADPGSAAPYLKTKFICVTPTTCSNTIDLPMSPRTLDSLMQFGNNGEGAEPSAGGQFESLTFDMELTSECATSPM
Heat shock factor protein 1 (Homo sapiens), sequence (Q00613 whole entry, looked up): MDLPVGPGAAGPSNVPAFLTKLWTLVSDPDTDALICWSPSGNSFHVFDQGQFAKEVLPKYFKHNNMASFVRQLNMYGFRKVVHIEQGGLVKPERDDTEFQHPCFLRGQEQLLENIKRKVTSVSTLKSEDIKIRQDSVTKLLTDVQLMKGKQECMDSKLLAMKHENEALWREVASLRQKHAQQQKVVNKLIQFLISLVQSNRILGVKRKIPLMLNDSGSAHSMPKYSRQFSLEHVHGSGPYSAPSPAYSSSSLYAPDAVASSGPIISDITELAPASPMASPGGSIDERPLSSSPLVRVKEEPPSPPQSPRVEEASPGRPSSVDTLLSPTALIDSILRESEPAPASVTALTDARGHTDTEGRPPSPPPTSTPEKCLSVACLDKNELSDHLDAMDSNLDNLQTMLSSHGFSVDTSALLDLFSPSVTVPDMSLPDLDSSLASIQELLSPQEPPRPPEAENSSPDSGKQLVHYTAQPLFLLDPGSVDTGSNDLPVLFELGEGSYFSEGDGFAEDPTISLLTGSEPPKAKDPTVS
Hepatocyte nuclear factor 6 (Homo sapiens), sequence (Q9UBC0 whole entry, looked up): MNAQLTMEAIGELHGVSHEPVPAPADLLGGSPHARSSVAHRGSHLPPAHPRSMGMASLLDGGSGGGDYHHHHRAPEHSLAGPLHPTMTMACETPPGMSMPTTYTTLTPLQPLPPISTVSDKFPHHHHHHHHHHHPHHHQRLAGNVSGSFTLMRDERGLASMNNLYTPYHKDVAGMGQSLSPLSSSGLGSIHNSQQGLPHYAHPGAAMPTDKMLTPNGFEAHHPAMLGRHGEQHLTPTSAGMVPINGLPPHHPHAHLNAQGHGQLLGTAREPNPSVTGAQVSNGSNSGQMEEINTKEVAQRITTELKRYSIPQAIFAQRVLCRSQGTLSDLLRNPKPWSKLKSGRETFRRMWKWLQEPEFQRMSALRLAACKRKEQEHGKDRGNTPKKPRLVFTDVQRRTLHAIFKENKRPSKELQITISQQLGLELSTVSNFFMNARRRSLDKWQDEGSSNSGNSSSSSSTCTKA

In the case of `CCCC(C)C(=O)OCC` (stereo not drawn), the outcome in [1], in test [2], in test [3], in test [4], in test [5] and in test [6] was inactive. For the same compound, the compound was classed as inactive in test [7], in [8], in test [9], in [10], in [11] and in [12]. In addition, the result in [13], in test [14], in test [15], in test [16], in test [17] and in [18] was inactive.
A word on the AC50: it is the concentration at which the activity in the assay is half-maximal. On to `O=C1CCCN1C1CCCCC1`, for which the compound was called inactive in [1], in test [2], in test [3], in test [4], in test [5] and in test [6]. In addition, the outcome in test [7], in test [8], in [9], in test [10], in test [11] and in [13] was inactive. For the same compound, the call in [14], in test [15], in test [16], in test [17] and in [18] was inactive. For the same compound, the AC50 in test [12] was 57.1 µM (active).
As for `Cc1c(C(=O)c2c[nH]n(C)c2=O)ccc(S(C)(=O)=O)c1C1=NOCC1`, the call in test [1], in test [2], in test [3], in test [4], in test [5] and in test [6] was inactive. For the same compound, the call in test [7], in test [8], in test [9], in test [10], in test [11] and in test [13] was inactive. The outcome in test [14], in test [15], in test [16], in [17] and in test [18] was inactive. In addition, in [12], the half-maximal activity concentration (AC50) was 14.4 µM (active).
As to `CCOC(=O)c1ccccc1C`, the call in test [1], in test [2], in test [3], in [4], in test [5] and in test [6] was inactive. Further, the call in test [7], in [8], in test [9], in test [10], in [11] and in test [12] was inactive. Also, the compound was called inactive in [13], in test [14], in test [15], in test [16], in test [17] and in test [18].
For `CCCCCCO`, the call in [1], in test [2], in test [3], in test [4], in [5] and in test [6] was inactive. For the same compound, the result in test [7], in test [9], in test [10], in test [12], in test [13] and in [14] was inactive. In addition, the result in [15], in [16], in test [17] and in [18] was inactive.
Take `CCCCCCCO`: the call in test [1], in test [2], in [3], in [4], in [5] and in test [7] was inactive. Further, the compound was classed as inactive in test [8], in test [9], in test [10], in test [11], in test [13] and in test [14]. Further, the outcome in [15], in test [16] and in test [17] was inactive. In addition, in [12], the half-maximal activity concentration (AC50) was 39.1 µM (active).
With `C=CCCCCCCCCC=O`, the result in [1], in test [2], in test [3], in test [4], in test [5] and in [6] was inactive. In addition, the call in [7], in test [9], in test [10], in test [11], in test [13] and in test [15] was inactive. Moreover, the outcome in test [16], in [17] and in test [18] was inactive. Further, the results for the half-maximal activity concentration (AC50) in [12] and in test [19] were 100 µM (active) and 64.2 µM (active), respectively.
Consider `Nc1ccnc(=O)[nH]1`, for which the compound was called inactive in test [1], in [2], in test [3], in [4], in test [5] and in test [6]. For the same compound, the call in test [7], in test [9], in [11], in test [12], in test [19] and in [13] was inactive. Also, the outcome in [14], in [15], in [16], in test [17] and in test [18] was inactive.
